# Unmarked numbers belong to inactive results. How the calls were made is not given here.
# Biological target: Pantothenate synthetase (Mycobacterium tuberculosis (strain ATCC 25618 / H37Rv)) (UniProt P9WIL5)
# Assay: Coupled enzyme confirmation of inhibitors against recombinant Mtb PanC (AID 375);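 further: 0% = full reaction with vehicle and 100% = no enzyme background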
# Details: coupled enzyme assay; at 10 µM, hits give high values
# Pantothenate synthetase (Mycobacterium tuberculosis (strain ATCC 25618 / H37Rv)), sequence (P9WIL5 whole entry, looked up): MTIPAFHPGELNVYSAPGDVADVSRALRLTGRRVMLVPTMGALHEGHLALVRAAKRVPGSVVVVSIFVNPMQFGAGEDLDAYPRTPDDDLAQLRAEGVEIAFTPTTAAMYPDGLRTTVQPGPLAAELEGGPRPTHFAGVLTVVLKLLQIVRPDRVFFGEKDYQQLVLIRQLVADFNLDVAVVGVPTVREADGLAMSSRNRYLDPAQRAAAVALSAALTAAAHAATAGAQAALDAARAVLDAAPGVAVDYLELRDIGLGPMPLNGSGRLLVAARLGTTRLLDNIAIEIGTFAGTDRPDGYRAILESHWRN
row,Compound,inhibition
1,O=C(NCCN1CCOCC1)C1CCC(=O)N1Cc1ccccc1Cl (stereo unspecified),0%
2,CC1CCCC(NC(=O)CSc2ncccc2C(=O)O)C1C (stereo unspecified),0%
3,Cc1cccc(C(=O)N(C)c2nnc(-c3ccncc3)s2)c1,0%
4,CCS(=O)(=O)N1CCC(C(=O)NCc2cccs2)CC1,2%
5,Cc1ccc(S(=O)(=O)N(C)c2ccc(OCC(=O)OCc3c(C)noc3C)cc2)cc1,0%
6,COc1cccc(-n2c(C)nc3c(cnn3-c3ccc(C)cc3)c2=O)c1,3%
7,CCC(C)(C)n1nnnc1C(c1ccc(OC)c(OC)c1)N1CCN(c2ccc(F)cc2)CC1 (stereo unspecified),0%
8,N#Cc1ccccc1Cn1c(=O)n(Cc2ccc(C(=O)NCc3ccco3)cc2)c(=O)c2sccc21,9%
9,CC(C)c1nc(N2CCN(C(=O)c3ccco3)CC2)c2c3c(sc2n1)CCCC3,1%
10,COc1ccc(OC)c(N2Cc3cc(C)c(C)cc3C2)c1,3%
11,CCN1CCc2c(C#N)c(N3CCOCC3)nc(NCc3ccccc3)c2C1,0%
12,Cc1ccc(-n2ncc3c(=O)n(CC(=O)NC4CCCCC4)cnc32)cc1C,12%
13,CS(=O)(=O)N(CC(=O)N1CCN(c2cccc(Cl)c2)CC1)C1CCCCC1,0%
14,CN(C)S(=O)(=O)c1ccc(S(=O)(=O)N(Cc2ccco2)Cc2ccccc2Cl)cc1,3%
15,COCCN(C(=O)c1csnn1)C(C(=O)NC(C)(C)C)c1cccc(OC)c1 (stereo unspecified),1%
16,CCSc1nnc(NC(=O)c2ccc(C)o2)s1,9%
